TrxR1 substrate: rat thioredoxin reductase 1 substrate activity. purified TrxR1 substrate turnover, NADPH consumption readout. Potency, µM (top dose mostly 114 µM), for the others: top-dose activity change, negative = substrate turnover. actives 0.01% (n = 390,000); also: nearly all actives have a fitted effect of over 50% in size
Target sequence (O89049 whole entry, looked up): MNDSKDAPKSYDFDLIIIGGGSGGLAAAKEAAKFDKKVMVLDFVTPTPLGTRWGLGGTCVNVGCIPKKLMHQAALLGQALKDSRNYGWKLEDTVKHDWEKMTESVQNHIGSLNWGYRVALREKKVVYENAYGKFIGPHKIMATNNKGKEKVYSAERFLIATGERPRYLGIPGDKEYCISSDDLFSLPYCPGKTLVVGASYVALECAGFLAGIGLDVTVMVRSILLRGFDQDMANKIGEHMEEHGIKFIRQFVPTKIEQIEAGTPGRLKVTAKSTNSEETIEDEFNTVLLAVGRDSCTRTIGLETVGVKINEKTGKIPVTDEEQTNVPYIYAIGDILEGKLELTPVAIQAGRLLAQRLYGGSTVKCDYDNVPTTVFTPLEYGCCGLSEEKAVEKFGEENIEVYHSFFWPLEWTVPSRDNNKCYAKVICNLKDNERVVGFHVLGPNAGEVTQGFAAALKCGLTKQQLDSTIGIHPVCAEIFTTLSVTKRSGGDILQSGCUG
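Rat TrxR1, dispensed at 90 nM, was prereduced with 400 uM NADPH (final) for 5 min at ~22 deg C, then incubated with compound 15 min before 400 uM selenite. A first-read NADPH fluorescence drop versus no-compound background flagged substrates.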
PLK1 PBD block: PLK1 (human) polo-box domain binding inhibition; P53350; Plk1 PBD binding of FITC phosphopeptide, fluorescence polarization; Potency, µM, for the others: max response, negative = inhibition, actives largely listed as inhibitors; actives 2.8% (n = 360,000); AID 720504; also: series mostly up to about 57 µM; nearly all actives have a fitted effect of over 65% in size
Sfp PPTase inh: Sfp phosphopantetheinyl transferase inhibition; actives 3.5% (n = 310,000); Q9F4F7; Potency, µM, for inactives: largest response in the series, negative = inhibition, hits mostly inhibitors; Biochemical Sfp PPTase activity, qHTS;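 also: the enzyme is Sfp with the accession as filed and its product quenches rhodamine fluorescence; 0% = enzyme reaction without inhibitor and -100% = no enzyme wells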
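Step 1, compound plus 15 nM Sfp-PPTase, 15 min, room temperature. Step 2, add rhodamine-CoA (5 uM) and BHQ-2-YbbR (12.5 uM). Step 3, read 525/598 nm fluorescence at 0 and 30 min.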
TrxR1 inh: inhibitors of rat thioredoxin reductase 1. O89049. Potency, µM (top dose mostly 114 µM), for inactives: at the top dose activity change, negative = inhibition, hits mostly inhibitors. actives 1% (n = 390,000). recombinant rTrxR1, NADPH fluorescence consumption, selenite substrate; also: nearly all actives have a fitted effect of over 65% in size
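Rat TrxR1 (90 nM in the dispensed reagent) was pre-reduced with 400 uM NADPH for 5 min at room temperature, then incubated with compound for 15 min. After 400 uM selenite was added, NADPH fluorescence (Ex 340/Em 450 nm) was followed for 8 min.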
VDR inhibitor: vitamin D3 receptor (human) inhibition; P11473; VDR-SRC2-3 peptide fluorescence polarization, 2 h; Potency, µM, for inactives: max response, negative = inhibition, most hits filed as inhibitors; actives 0.93% (n = 400,000)
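Two reagent solutions held at 4 deg C in the dark were dispensed, compounds pinned at 23 nl, and the mixture incubated 2 h at room temperature. Read-out: fluorescence polarization of VDR–SRC2-3 peptide binding.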
IDH1 R132H inh: human IDH1 R132H inhibition. actives 0.093% (n = 390,000). Potency, µM (highest dose often 76.6 µM), inactives show at the highest dose activity change, negative = inhibition, usual class: inhibitors. IDH1-R132H enzyme, NADPH consumption, diaphorase/resazurin fluorescence; also: nearly all actives have a fitted effect of over 65% in size
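IDH1-R132H (0.5 ug/mL) preincubated 30 min with compound, then NADPH (0.016 mM) and alpha-KG (2 mM) added; 80 min at RT, pH 7.5. Remaining NADPH coupled via diaphorase/resazurin to fluorescence (540/590 nm); concentration-response curves normalized to no-enzyme control.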
* marks the source's active call; other numbers are inactive results; i = inactive; ? = inconclusive; . = no result shown; ! = not active in a repeat; [ ] = another dose, or the depositor's remark. This is a sample that favours compounds with a hit; in the whole collection about 5.2% have one here. Calls follow the shape of the dose curve; as a rule, active = well fitted curve in the direction sought with a large enough effect; inconclusive = small, poorly fitted or top-dose-only effect, or another doubt; inactive = no such curve, though single readings can be large; an effect the other way counts as inactive or inconclusive. Unless noted, % is scaled to controls: 0 for no effect and ±100 for the full control effect; potency is read from the fitted curve at half-maximal effect.

SMILES	TrxR1 substrate	PLK1 PBD block	Sfp PPTase inh	TrxR1 inh	VDR inhibitor	IDH1 R132H inh
C[C@@]1(C(=O)O)NCCc2cc(O)c(O)cc21	.	.	56µM*	.	-12%	.
CC/C(O)=C1\C(=O)CCCC1=NCCc1c(C)[nH]c2ccc(C)cc12	-1%	30µM*	7%	1%	?	8%
CSc1ccc(/C=N/n2c(C3CCCCC3)n[nH]c2=S)cc1	-10%	-26%	-7%	-31%	-4%	13%
Cc1noc(C)c1COC(=O)C1CCN(S(=O)(=O)c2c(Cl)cccc2Cl)CC1	3%	-3%	.	12%	-10%	4%
COc1ccc(NC(=O)COc2ccc(-c3nn(C)c(=O)c4ccccc34)cc2)cc1	-11%	24µM*	18%	17%[57.1 µM]	?	4%
Cc1ccc(S(=O)(=O)NN2C(=O)/C(=C\c3ccc(Cl)cc3)SC2=S)cc1	2%	27µM*	17%	17%	-11%	15%
COc1ccc(OC)c(NC(=O)Nc2nc(CN(C)C)cs2)c1	.	-2%	.	.	.	.
CCCc1c(-c2ccc(F)cc2F)ncn1Cc1cccc(-c2ccccc2)c1	.	-4%	.	.	.	.
COc1cc([N+](=O)[O-])cc(/C=N/NC(=O)Cn2nc(C)cc2C)c1O	-17%	-3%	-7%	-9%	-7%	-3%
CCC1([N+](=O)[O-])COC(c2ccc(Cl)cc2)OC1 (stereo not drawn)	7%	0%	.	?	4%	4%
O=C(O)CCCNC(=O)CC1S/C(=N/N=C/c2ccccc2O)NC1=O (stereo not drawn)	-9%	-9%	23%	-2%	9%	4%
Cc1ccccc1CS(=O)(=O)c1ncc(Cl)c(C(=O)Nc2nnc(C(C)C)s2)n1	2%	.	.	7.1µM*	?	-1%
CCOC(=O)c1c(NC(=O)OC)sc2c1CCC2	5%	-5%	32µM*	12%	-11%	8%
CCC(=O)c1ccc(OCCSc2ncccn2)cc1	-16%	27µM*	8%	?	-6%	12%
O=C(Cc1ccc2c(c1)CCCC2)Nc1ccc2ccccc2c1	7%	?	-11%	14%	-14%	4%
Cc1oc(-c2cc(F)ccc2F)nc1CN1CCN(c2ncnc3ccccc23)CC1	-4%	-7%	40µM*	-2%[57.1 µM]	-20%	-3%
COc1ccc(C(C[N+](=O)[O-])C2(c3ccc(OC)c(OC)c3)C(=O)c3ccccc3C2=O)cc1 (stereo not drawn)	8%	-10%	?	?	32µM*	9%
COc1cccc(CNC(=O)Cn2nc(C)n3c(cc4cc(C)ccc43)c2=O)c1OC	0%	.	.	8%	-3%	11%
Cc1ccc(NC2CCCN(C(=O)CSc3ccccn3)C2)cc1C (stereo not drawn)	-17%	24µM*	-26%	?	?	4%
CCOc1ccc(NC(=S)Nc2ccc3nsnc3c2)cc1	-28%	27µM*	?	?	79µM*	10%
CCOC(=O)c1c[nH]c2c(Cl)c(Cl)ccc2c1=O	-3%	27µM*	8%	12%	-13%	9%
O=C(COC(=O)CCC1CCCC1)Nc1cccc(S(=O)(=O)N2CCOCC2)c1	-7%	-3%	.	-11%	-4%	-3%
C/C(CC(=O)Nc1ccc(N(C)C)cc1)=N\NC(=O)c1cnccn1	-8%	-23%	56µM*	?	-2%	7%
Cc1cccc(CNc2ncncc2-c2ccc3c(c2)OCO3)c1	.	.	-9%	.	?	.
Cc1cc(C)c2c(=O)n(CC(=O)N3CCC(N4CCCCC4)CC3)sc2n1	0%[57.1 µM]	3µM*	8.9µM*	0%[57.1 µM]	20µM*	-5%
SMILES	TrxR1 substrate	PLK1 PBD block	Sfp PPTase inh	TrxR1 inh	VDR inhibitor	IDH1 R132H inh
COc1ccc2c(c1)c(/C=N/Nc1nc3ccccc3[nH]1)c(C)n2C	15%	4%	11µM*	41%	-6%	7%
COc1cccc(/C=c2/[nH]c(=O)/c(=C\c3cccc(OC)c3OC)[nH]c2=O)c1OC	-5%	.	.	7%	.	.
Cc1ccc(S(=O)(=O)N(CC(=O)Nc2ccccc2C(=O)O)c2cccc(Cl)c2C)cc1	4%	30µM*	16%	-7%	-28%	-13%
CCCCCCC(=O)Nc1c(O)c2ccccc2[nH]c1=O	-3%	-5%	50µM*	-20%	14%	2%
Cc1cc(C(=O)OCC(=O)N2CCOCC2)c2ccccc2n1	5%	15µM*	-23%	2%	?	2%
COc1cccc(CN2CC(C(=O)NCCc3nccs3)CCC2=O)c1 (stereo not drawn)	.	-11%	.	.	.	1%
O=C(Nc1sc2c(c1C(=O)O)CCCCC2)c1ccco1	0%	-8%	16%	-4%	-14%	4%
CCN(CC)c1nc(C#N)nc(N2CCOCC2)n1	-1%	.	.	10%	-13%	.
CCN(C(=O)CN1C(=O)/C(=C/c2ccccc2)SC1=S)C1CCS(=O)(=O)C1 (stereo not drawn)	-2%	-9%	2%	10%	-10%	-7%
CCOc1ccccc1NC(=O)Cn1c(=O)n(-c2ccc(C)c(C)c2)c(=O)c2oc3ccccc3c21	9%	.	.	23%	7%	-6%
CC(=O)N1CCc2c(sc(NC(=O)C3COc4ccccc4O3)c2C(N)=O)C1 (stereo not drawn)	-2%	19µM*	32µM*	-16%	?	2%
Cc1ccc(N)cc1O	7%	-16%	.	?	0%	18%
Cc1ccc(Nc2nnns2)cc1	-3%	24µM*	6.3µM*	-17%	79µM*	-1%
COC(=O)c1ccc(Oc2c(Cl)cccc2[N+](=O)[O-])cc1	-3%	21µM*	-8%	0%	?	2%
COc1ccccc1-c1cc(NC(=O)COc2ccc(C)c(C)c2)n(-c2ccccc2)n1	-3%[57.1 µM]	.	.	17%[57.1 µM]	2%	-2%
Cc1c(NC(=O)C(C)OC(=O)/C=C/c2ccco2)c(=O)n(-c2ccccc2)n1C (stereo not drawn)	3%	27µM*	-4%	-53%	?	-1%

Assay outcomes from PubChem.
